The target in assay [1] is Cytochrome P450 3A4 (Homo sapiens) (UniProt P08684). In words: qHTS Assay for Inhibitors and Substrates of Cytochrome P450 3A4 (AID 884; active = well fitted curve in the direction sought with a large enough effect; an effect the other way counts as inactive or inconclusive; also: potency is read from the fitted curve at half-maximal effect; nearly all actives have a fitted effect of over 50% in size). Summed up: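 Luminescent readout of luciferin produced by CYP3A4 (20 nM) dealkylation of Luciferin-PPXE, 25 uM (its KM). NADPH-driven reaction ran 60 min at RT after 10 min compound preincubation; data scaled to 57 uM ketoconazole as 100% inhibition.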
Chain of Cytochrome P450 3A4 (Homo sapiens) (P08684 whole entry, looked up): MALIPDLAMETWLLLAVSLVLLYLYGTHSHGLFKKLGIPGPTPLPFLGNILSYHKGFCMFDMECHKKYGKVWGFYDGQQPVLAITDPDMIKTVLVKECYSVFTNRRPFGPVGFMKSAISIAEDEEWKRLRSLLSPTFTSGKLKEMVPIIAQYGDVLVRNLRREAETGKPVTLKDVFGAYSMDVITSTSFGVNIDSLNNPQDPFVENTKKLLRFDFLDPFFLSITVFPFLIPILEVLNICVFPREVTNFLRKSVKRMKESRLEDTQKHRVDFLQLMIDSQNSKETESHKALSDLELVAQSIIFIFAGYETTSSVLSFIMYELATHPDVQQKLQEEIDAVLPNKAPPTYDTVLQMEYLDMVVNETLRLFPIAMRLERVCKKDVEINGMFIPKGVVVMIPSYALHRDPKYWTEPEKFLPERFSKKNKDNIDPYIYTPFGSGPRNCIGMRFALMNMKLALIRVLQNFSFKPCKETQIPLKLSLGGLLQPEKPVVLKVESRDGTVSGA
On the technique in general: Quantitative high-throughput screening tests each substance at several concentrations.

Assay [2] has the same target. The assay is described as follows: qHTS Assay for Activators of Cytochrome P450 3A4 (AID 885; active = well fitted curve in the direction sought with a large enough effect; an effect the other way counts as inactive or inconclusive; also: nearly all actives have a fitted effect of over 65% in size). Summed up:
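Luminescent readout of luciferin formed from 25 uM Luciferin-PPXE (KM level) by 20 nM CYP3A4 in 200 mM KPO4, with 60 min NADPH-driven reaction at room temperature after 10 min compound exposure. Ketoconazole (57 uM) defined 100% inhibition.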

Assay [3] has as its target Cytochrome P450 2C19 (Homo sapiens) (UniProt P33261). The assay is described as follows: qHTS Assay for Inhibitors and Substrates of Cytochrome P450 2C19 (AID 899; active = well fitted curve in the direction sought with a large enough effect; an effect the other way counts as inactive or inconclusive; also: potency is read from the fitted curve at half-maximal effect; nearly all actives have a fitted effect of over 60% in size). The method, boiled down: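 Luminescent read-out of luciferin formed from Luciferin-H EGE (10uM, equal to KM). Enzyme 5nM in 50mM KPO4; compound added, 10 min at 37C, then NADPH regenerating system for 60 min at 37C. Full inhibition defined by 57uM ketoconazole.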

In assay [4] the target is Alpha-galactosidase (Coffea arabica) (UniProt Q42656). In words: Counterscreen for Glucocerebrosidase Inhibitors: qHTS Assay for Coffee Bean alpha-Galactosidase at pH 4.5 (AID 957; active = well fitted curve in the direction sought with a large enough effect; an effect the other way counts as inactive or inconclusive;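 also: plate controls were enzyme alone for no effect and no enzyme for full effect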). Summed up: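 Quantitative HTS of compounds (0.7 nM to 77 uM) against coffee bean alpha-galactosidase at pH 4.5, measuring 4-methylumbelliferone fluorescence released from 80 uM substrate.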
Chain of Alpha-galactosidase (Coffea arabica) (Q42656 whole entry, looked up): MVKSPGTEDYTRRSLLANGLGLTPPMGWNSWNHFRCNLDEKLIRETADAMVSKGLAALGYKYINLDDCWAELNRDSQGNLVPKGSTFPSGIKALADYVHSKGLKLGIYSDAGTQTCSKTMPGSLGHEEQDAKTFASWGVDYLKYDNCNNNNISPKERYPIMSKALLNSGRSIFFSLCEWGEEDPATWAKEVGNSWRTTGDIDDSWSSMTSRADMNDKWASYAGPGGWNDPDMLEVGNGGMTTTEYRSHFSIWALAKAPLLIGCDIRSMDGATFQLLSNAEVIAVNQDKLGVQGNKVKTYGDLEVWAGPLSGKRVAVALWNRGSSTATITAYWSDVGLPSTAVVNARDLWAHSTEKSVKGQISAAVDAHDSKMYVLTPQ
In general terms: Counterscreens check selectivity or assay interference.

Assay [5] has the same target. The assay is described as follows: Counterscreen for Glucocerebrosidase Inhibitors: qHTS Assay for Coffee Bean alpha-Galactosidase at pH 5.9 (AID 998; active = well fitted curve in the direction sought with a large enough effect; an effect the other way counts as inactive or inconclusive;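 also: plate controls were uninhibited enzyme for no effect and no-enzyme basal signal for full effect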). Summed up: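 Enzyme 2 nM + cpd (0.7 nM–77 uM titration) + 4-MU-alpha-Gal 80 uM, pH 5.9 citrate/Tween-20, RT 20 min, NaOH/glycine stop pH 10, fluor 365/440. Normalized to no-enzyme and full-activity controls; Hill-fit AC50.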

The nature of assay [6]: Validation screen for inhibitors of Lassa infection (AID 463096). Also: % is scaled to controls: 0 for no effect and ±100 for the full control effect.
Assay [7] can be described thus: Inducers of the Endoplasmic Reticulum Stress Response (ERSR) in human glioma: Validation (AID 504836; active = well fitted curve in the direction sought with a large enough effect; an effect the other way counts as inactive or inconclusive; also: 0% is about no effect). Summed up:
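Stably transfected U87-MG glioma cells carrying a GRP78-based luciferase sensor; 16 h compound incubation. Luminescence end-point read 10 min after Bright-Glo addition at room temperature.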

A short description of assay [8]: qHTS profiling of the MIPE4 collection as inhibitors of Plasmodium falciparum (3D7) proliferation (AID 743344; call rule not given here;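 also: scaled between DMSO vehicle wells and 0.29 µM artemisinin as full inhibition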). The note with it: P. falciparum 3D7 in erythrocytes, SYBR Green DNA fluorescence, 72 h; at 28.5 µM (top of the series) unless noted. Summed up:
(§1)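 Parasite DNA was quantified by SYBR Green I fluorescence (ex 485, em 535 nm) after overnight lysis in saponin/Triton buffer at room temperature. Cultures at 0.3% parasitemia and 2.5% hematocrit were first exposed to compound for 72 h at 37 C; signals were normalised to artemisinin (0.29 uM) and vehicle wells.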

Assay [9] can be described thus: qHTS profiling of the MIPE4 collection as inhibitors of Plasmodium falciparum (DD2) proliferation (AID 743345; call rule not given here). The note with it: P. falciparum Dd2 in erythrocytes, SYBR Green DNA, 72 h; at 28.5 µM (top of the series) unless noted. The method, boiled down: as §1
The nature of assay [10]: qHTS profiling of the MIPE4 collection as inhibitors of Plasmodium falciparum (DD2) proliferation (Rep 2) (AID 743346; call rule not given here). The note with it: P. falciparum Dd2 in erythrocytes, SYBR Green DNA, 72 h; at 28.5 µM (top of the series) unless noted. The method, boiled down:
as §1

The nature of assay [11]: qHTS for Inhibitors of the Functional Ribonucleoprotein Complex (vRNP) of Lassa (LASV) Arenavirus: LASV Primary Screen - GLuc reporter signal (AID 1347082; calls by dose curve; tested in HEK293 reporter line; also: nearly all actives have a fitted effect of over 60% in size; also: potency is read from the fitted curve at half-maximal effect; as to activity change, negative = inhibition: % is scaled to controls: 0 for no effect and ±100 for the full control effect).
Assay [12] can be described thus: qHTS for Inhibitors of the Functional Ribonucleoprotein Complex (vRNP) of Lassa (LASV) Arenavirus: Viability assay - alamar blue signal for LASV Primary Screen (AID 1347083; calls by dose curve; tested in HEK293 reporter line; also: nearly all actives have a fitted effect of over 80% in size; also: potency is read from the fitted curve at half-maximal effect).
Assay [13] can be described thus: qHTS for Inhibitors of the Functional Ribonucleoprotein Complex (vRNP) of Lymphocytic Choriomeningitis Arenaviruses (LCMV): Viability assay - alamar blue signal for LCMV Primary Screen (AID 1347085; calls by dose curve; tested in HEK293 reporter line; also: nearly all actives have a fitted effect of over 80% in size; also: potency is read from the fitted curve at half-maximal effect).
The nature of assay [14]: Cytotoxicity counterscreen for inhibitors of SARS-CoV-2 cell entry (AID 1645845). Also: nearly all actives have a fitted effect of over 50% in size. The method, boiled down:
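Counterscreen run in the same HEK293-ACE2 line as the pseudotyped-particle entry assay, without particles. Viability after 48 h at 37 C was read as ATP luminescence, scaled between cell-containing and cell-free wells.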

Assay [15] is described as follows: Primary qHTS to identify inhibitors of SARS-CoV-2 cell entry (AID 1645846). Also: nearly all actives have a fitted effect of over 45% in size. Also: potency is read from the fitted curve at half-maximal effect. The note with it: activity change, negative = inhibition: at 57.1 µM (top of the series) unless noted. The method, boiled down: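 Data are normalized to wells receiving SARS-CoV-2-S pseudoparticles and those given bald particles. Entry signal was luciferase luminescence in stable hACE2 Expi293F cells, 48 hr post-infection, after 1 hr compound pretreatment.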

Assay [16] has as its target Nucleoprotein (Lymphocytic choriomeningitis virus (strain Armstrong)) (UniProt P09992). The assay is described as follows: qHTS for Inhibitors of the Functional Ribonucleoprotein Complex (vRNP) of Lymphocytic Choriomeningitis Arenaviruses (LCMV): LCMV Primary Screen - GLuc reporter signal (AID 1347086). Also: nearly all actives have a fitted effect of over 70% in size. Also: potency is read from the fitted curve at half-maximal effect. As to activity change, negative = inhibition: % is scaled to controls: 0 for no effect and ±100 for the full control effect.
The nature of assay [17]: Confirmatory qHTS for VERO E6 Cytotoxicity Assay: Counterscreen for SARS-CoV-2 CPE Assay (AID 1508605). Also: potency is read from the fitted curve at half-maximal effect; nearly all actives have a fitted effect of over 60% in size.
Assay [18] is described as follows: Confirmatory qHTS for activators (rescue) of SARS-CoV-2 Cytopathic Effect (CPE) (AID 1508606). Also: potency is read from the fitted curve at half-maximal effect; nearly all actives have a fitted effect of over 70% in size.

Records with an inconclusive call do not appear. Calls of active or inactive are those of the source. Unless noted, calls follow the shape of the full dose curve. Square brackets hold non-standard residues; d marks the D form. Peptide text beside a SMILES is read from it. * marks the point of attachment. Nva = CCC[C@H](N)C(=O)O; Cbz = O=C(OCc1ccccc1)*

Chain of Nucleoprotein (Lymphocytic choriomeningitis virus (strain Armstrong)) (P09992 whole entry, looked up): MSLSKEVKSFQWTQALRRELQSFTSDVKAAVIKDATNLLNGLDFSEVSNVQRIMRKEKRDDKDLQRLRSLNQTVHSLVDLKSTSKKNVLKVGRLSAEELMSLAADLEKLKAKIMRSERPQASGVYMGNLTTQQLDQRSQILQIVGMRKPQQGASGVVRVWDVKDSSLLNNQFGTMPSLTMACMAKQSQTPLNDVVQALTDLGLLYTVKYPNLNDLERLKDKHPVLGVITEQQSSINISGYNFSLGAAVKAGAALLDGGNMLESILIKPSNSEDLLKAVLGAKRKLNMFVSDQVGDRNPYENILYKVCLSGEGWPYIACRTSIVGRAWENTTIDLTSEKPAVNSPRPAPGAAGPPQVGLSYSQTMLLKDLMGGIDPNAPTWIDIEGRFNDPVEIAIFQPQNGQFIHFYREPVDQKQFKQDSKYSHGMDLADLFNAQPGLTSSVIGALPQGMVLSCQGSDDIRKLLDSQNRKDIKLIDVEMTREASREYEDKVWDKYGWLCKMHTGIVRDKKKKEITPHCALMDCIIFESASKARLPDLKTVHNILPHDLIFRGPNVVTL
Chain of Cytochrome P450 2C19 (Homo sapiens) (P33261 whole entry, looked up): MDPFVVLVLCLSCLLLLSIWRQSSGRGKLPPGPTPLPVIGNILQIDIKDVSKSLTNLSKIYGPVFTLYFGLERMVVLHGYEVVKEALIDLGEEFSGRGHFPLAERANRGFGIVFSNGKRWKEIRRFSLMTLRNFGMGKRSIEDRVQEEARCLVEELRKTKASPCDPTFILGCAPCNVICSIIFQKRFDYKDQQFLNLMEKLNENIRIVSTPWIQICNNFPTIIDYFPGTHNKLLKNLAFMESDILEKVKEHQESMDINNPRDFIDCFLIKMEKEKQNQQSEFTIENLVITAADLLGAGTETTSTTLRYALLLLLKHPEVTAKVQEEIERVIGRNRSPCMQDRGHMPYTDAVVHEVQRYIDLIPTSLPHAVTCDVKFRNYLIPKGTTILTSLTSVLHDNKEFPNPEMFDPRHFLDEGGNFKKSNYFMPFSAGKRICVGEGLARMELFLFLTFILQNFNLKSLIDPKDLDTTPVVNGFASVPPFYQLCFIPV

Consider `Nc1nc(OCc2ccccc2)c2[nH]cnc2n1`, for which the Potency in assay [1] is 7.94 µM (active); in assay [3] it was 6.31 µM (active); in [13] it was 17.2 µM (active). Also, the Potency entry in assay [2], in [6], in assay [11], in assay [12], in assay [14] and in assay [15] was “inactive” throughout. Moreover, the outcome in assay [4], in [5] and in [7] was inactive. This compound came in with a parasite growth, % of DMSO control in assay [8] of 83.5%. For the same compound, the parasite growth remaining, % of DMSO control (lower = more inhibition) in [9] amounted to 103%. Also, the parasite growth, % of control (lower = inhibition) in assay [10] was 72.1%.
As for `N#C/C(=C\c1ccc(O)c(O)c1)C(=O)NCCc1ccccc1`, the result in assay [4] and in assay [5] was inactive. The Potency result in [11], in assay [12], in [13] and in assay [16] was “inactive” in each case.
With `CCC[C@@H](C=O)NC(=O)[C@H](CC(C)C)NC(=O)[C@H](CC(C)C)NC(=O)OCc1ccccc1` (Cbz-Leu-Leu-[Nva]-aldehyde), the Potency in assay [11] was 3.43 µM (active); in assay [12], 5.44 µM (active); in [13], 12.2 µM (active); in assay [17] it was 0.714 µM (active); in assay [15], 0.891 µM (active).
`CCS(=O)(=O)Nc1ccc2[nH]c(O)c(C(=Nc3ccc(CN4CCCCC4)cc3)c3ccccc3)c2c1`: the Potency in [11] was 9.68 µM (active); in assay [12] it was 2.17 µM (active); in [13], 0.968 µM (active); in [15], 2.82 µM (active).
With `CC(C)OC(=O)[C@H](C)N[P@](=O)(OC[C@H]1O[C@@H](n2ccc(=O)[nH]c2=O)[C@](C)(F)[C@H]1O)Oc1ccccc1`, in assay [8], the parasite growth, % of DMSO control amounted to 62.8%. In addition, in assay [9], the parasite growth remaining, % of DMSO control (lower = more inhibition) was found to be 95.7%. Further, in [10], the parasite growth, % of control (lower = inhibition) was determined as 78.3%. The Potency entry in [11], in assay [12], in assay [13] and in [16] was “inactive” throughout.
Regarding `CN(C)CCCc1cc(C(=O)Nc2ccc(-c3ccncc3)cc2)ccc1O`, the outcome in [7] was inactive. Moreover, the Potency result in assay [11], in assay [12] and in [13] was “inactive” throughout.
As to `COc1ccc(-c2cc3nccn3c(Nc3ncccc3C(N)=O)n2)cc1OC`, the Potency result in assay [11], in [16] and in [14] was “inactive” throughout. Moreover, the Potency in [12] was 2.17 µM (active).
Consider `CCNC(=O)c1cc2c(-c3cc(OCCN4CCCC4)c(Cl)cc3Cl)nc(N)nc2s1`, for which the results for the Potency in assay [11], in [12] and in assay [16] were 4.85 µM (active), 4.32 µM (active) and 1.37 µM (active), respectively.
The matching figures for `COc1c2ccoc2c(OC[C@@H](O)C(C)(C)OC)c2oc(=O)ccc12`: “inactive”, “inactive” and “inactive”.
`CC(C)(N)c1ccc(-c2nc3ccccc3nc2-c2ccccc2)cc1`: the Potency result in assay [11], in [16] and in assay [14] was “inactive” throughout. The Potency in [12] is 19.3 µM (active); in assay [18], 10 µM (active). The activity change, negative = inhibition in [15] was -19.6%.
In the case of `CC(C)(C)Cn1c(N)nc2ccc(-c3[nH]c(C(C)(C)C)nc3-c3ccc(F)cc3)nc21`, the Potency entry in assay [11], in assay [12] and in [16] was “inactive” throughout. Further, the results for the Potency in [17] and in assay [18] were 11.2 µM (active) and 1.58 µM (active), respectively.
For the compound `c1ccc(C(NCCNC(c2ccccc2)c2ccccc2)c2ccccc2)cc1`, the result in assay [7] was inactive. The Potency entry in [11], in assay [12] and in assay [13] was “inactive” in each case.

(Values after PubChem BioAssay (NCATS).)
